Assay results as given in PubChem BioAssay AID1159580 (chemical genetic matrix, 2015).
“And” between values parts separate entries of the source, which are not always exact repeats. Identical values can stand only once. Among all 5,500 compounds or so, about 2,000 (36%) were called active. Another 18% or so got no clear call; they are omitted. No stated cut-off is given here; in the data, active means normalized growth mostly below about 0.91 (no sharp cut-off); inconclusive means no clear call, values can overlap the other calls; inactive means mostly above about 0.92. The list shows a part of the results.

Test: chemical genetic growth profiling, strain panel (AID 1159580);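 further: tested at 20 µM; growth read once vehicle control cultures reached saturation at 30 °C; 1 = growth at the plate median or of vehicle wells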
Conditions: S. cerevisiae deletion strains, growth OD

Measured: normalized growth

OCCN(CCO)c1nc(N2CCCCC2)c2nc(N(CCO)CCO)nc(N3CCCCC3)c2n1
inactive: locus YAL013W, strain DEP1, stronger effect = lower value 1.02 | locus YAL021C, strain ccr4, stronger effect = lower value 0.962 | locus YAL026C, strain drs2, stronger effect = lower value 0.964 | locus YAL030W, strain snc1, stronger effect = lower value 0.992 | locus YAL040C, strain CLN3, stronger effect = lower value 0.999 | locus YBL061C, strain skt5, stronger effect = lower value 0.992 | locus YBR009C, strain hhf1, stronger effect = lower value 0.981 | locus YBR021W, strain FUR4, stronger effect = lower value 0.956 | locus YBR023C, strain chs3, stronger effect = lower value 1 | locus YBR171W, strain sec66, stronger effect = lower value 0.994 | locus YBR229C, strain ROT2, stronger effect = lower value 1.01 | locus YBR231C, strain swc5, stronger effect = lower value 0.944 | locus YBR279W, strain paf1, stronger effect = lower value 0.986 | locus YCL011C, strain gbp2, stronger effect = lower value 0.998 | locus YCL016C, strain dcc1, stronger effect = lower value 1.03 | locus YCL029C, strain bik1, stronger effect = lower value 1.01 | locus YCL061C, strain MRC1 (second series), stronger effect = lower value 1 | locus YCL061C, strain MRC1, stronger effect = lower value 1 | locus YCL069W, strain vba3, stronger effect = lower value 0.97 | locus YCR088W, strain abp1, stronger effect = lower value 0.989 | locus YDL005C, strain med2, stronger effect = lower value 0.978 | locus YDL035C, strain GPR1, stronger effect = lower value 1.01 | locus YDL040C, strain nat1, stronger effect = lower value 0.976 | locus YDL074C, strain BRE1, stronger effect = lower value 0.979 | locus YDL101C, strain DUN1, stronger effect = lower value 1 | locus YDL134C, strain PPH21, stronger effect = lower value 1 | locus YDL185W, strain tfp1, stronger effect = lower value 0.995 | locus YDL192W, strain arf1, stronger effect = lower value 0.999 | locus YDR001C, strain nth1, stronger effect = lower value 0.993 | locus YDR069C, strain doa4, stronger effect = lower value 0.969 | locus YDR101C, strain arx1, stronger effect = lower value 0.99 | locus YDR137W, strain rgp1, stronger effect = lower value 1.01 | locus YDR150W, strain NUM1, stronger effect = lower value 1.01 | locus YDR159W, strain sac3, stronger effect = lower value 0.937 | locus YDR162C, strain NBP2, stronger effect = lower value 1 | locus YDR297W, strain sur2, stronger effect = lower value 0.997 | locus YDR318W, strain mcm21, stronger effect = lower value 0.996 | locus YDR334W, strain swr1, stronger effect = lower value 0.974 | locus YDR335W, strain msn5, stronger effect = lower value 0.988 | locus YDR363W, strain ESC2, stronger effect = lower value 1.03 | locus YDR388W, stronger effect = lower value 0.998 | locus YDR392W, strain spt3, stronger effect = lower value 0.898 | locus YDR502C, strain sam2, stronger effect = lower value 1.01 | locus YEL003W, strain gim4, stronger effect = lower value 0.964 | locus YEL037C, strain rad23, stronger effect = lower value 0.965 | locus YEL061C, strain CIN8 (second series), stronger effect = lower value 0.976 | locus YEL061C, strain CIN8, stronger effect = lower value 1.01 | locus YER002W, strain NOP16, stronger effect = lower value 1 | locus YER015W, strain faa2, stronger effect = lower value 0.978 | locus YER016W, strain bim1, stronger effect = lower value 0.976 | locus YER110C, stronger effect = lower value 1 | locus YER111C, strain swi4, stronger effect = lower value 0.971 | locus YER155C, strain BEM2 (second series), stronger effect = lower value 0.992 | locus YER155C, strain BEM2, stronger effect = lower value 1.01 | locus YER167W, strain BCK2, stronger effect = lower value 1.02 | locus YFR010W, strain ubp6, stronger effect = lower value 0.956 | locus YGL078C, strain dbp3, stronger effect = lower value 1 | locus YGL086W, strain mad1, stronger effect = lower value 0.998 | locus YGL167C, strain pmr1, stronger effect = lower value 0.987 | locus YGL173C, strain kem1, stronger effect = lower value 0.982 | locus YGL227W, strain vid30, stronger effect = lower value 0.989 | locus YGL240W, strain doc1, stronger effect = lower value 0.979 | locus YGL248W, strain PDE1, stronger effect = lower value 1.01 | locus YGL253W, strain hxk2, stronger effect = lower value 0.956 | locus YGR135W, strain pre9, stronger effect = lower value 0.993 | locus YGR229C, strain SMI1, stronger effect = lower value 0.996 | locus YGR252W, strain gcn5, stronger effect = lower value 0.931 | locus YHR013C, strain ard1, stronger effect = lower value 0.988 | locus YHR027C, strain rpn1, stronger effect = lower value 0.984 | locus YHR030C, strain SLT2, stronger effect = lower value 1.01 | locus YHR079C, strain IRE1 (second series), stronger effect = lower value 0.994 | locus YHR079C, strain IRE1, stronger effect = lower value 1.1 | locus YHR094C, strain hxt1, stronger effect = lower value 0.998 | locus YHR129C, strain ARP1, stronger effect = lower value 1.01 | locus YHR142W, strain chs7, stronger effect = lower value 0.97 | locus YHR200W, strain rpn10, stronger effect = lower value 1 | locus YIL066C, strain RNR3, stronger effect = lower value 1.02 | locus YIL073C, strain SPO22, stronger effect = lower value 1.01 | locus YIL125W, strain kgd1, stronger effect = lower value 1 | locus YIR030C, strain dcg1, stronger effect = lower value 0.995 | locus YJL092W, strain hpr5, stronger effect = lower value 0.979 | locus YJL095W, strain BCK1 (second series), stronger effect = lower value 0.997 | locus YJL095W, strain BCK1, stronger effect = lower value 0.988 and 1.01 | locus YJL115W, strain asf1, stronger effect = lower value 0.99 | locus YJL129C, strain trk1, stronger effect = lower value 0.95 | locus YJL134W, strain LCB3, stronger effect = lower value 1 | locus YJL154C, strain vps35, stronger effect = lower value 0.992 | locus YJL164C, strain tpk1, stronger effect = lower value 0.975 | locus YJL166W, strain qcr8, stronger effect = lower value 1.01 | locus YJL168C, strain set2, stronger effect = lower value 0.991 | locus YJL187C, strain SWE1 (second series), stronger effect = lower value 1 | locus YJL187C, strain SWE1, stronger effect = lower value 0.989 | locus YJR043C, strain POL32, stronger effect = lower value 1.01 | locus YJR066W, strain TOR1, stronger effect = lower value 0.982 | locus YJR075W, strain HOC1, stronger effect = lower value 0.997 | locus YKL009W, strain mrt4, stronger effect = lower value 0.998 | locus YKL068W, stronger effect = lower value 1 | locus YKL085W, strain MDH1 (second series), stronger effect = lower value 1.01 | locus YKL085W, strain MDH1, stronger effect = lower value 1.01 | locus YKL160W, strain elf1, stronger effect = lower value 1.04 | locus YKL190W, strain CNB1, stronger effect = lower value 1.01 | locus YKR001C, strain vps1, stronger effect = lower value 1.02 | locus YKR026C, strain gcn3, stronger effect = lower value 0.991 | locus YLL001W, strain dnm1, stronger effect = lower value 1 | locus YLL026W, stronger effect = lower value 0.99 | locus YLL041C, strain sdh2, stronger effect = lower value 0.969 | locus YLR027C, strain aat2, stronger effect = lower value 0.986 | locus YLR039C, strain RIC1, stronger effect = lower value 1.06 | locus YLR058C, strain SHM2, stronger effect = lower value 1.01 | locus YLR102C, strain apc9, stronger effect = lower value 0.987 | locus YLR113W, strain HOG1, stronger effect = lower value 0.999 | locus YLR221C, strain rsa3, stronger effect = lower value 1.02 | locus YLR258W, strain gsy2, stronger effect = lower value 0.997 | locus YLR262C, strain YPT6 (second series), stronger effect = lower value 1.02 | locus YLR262C, strain YPT6, stronger effect = lower value 0.994 | locus YLR268W, strain sec22, stronger effect = lower value 1.01 | locus YLR320W, strain mms22, stronger effect = lower value 1.04 | locus YLR330W, strain CHS5, stronger effect = lower value 1.01 | locus YLR342W, strain FKS1 (second series), stronger effect = lower value 1.02 | locus YLR342W, strain FKS1, stronger effect = lower value 0.99 | locus YLR357W, strain rsc2, stronger effect = lower value 0.985 | locus YLR370C, strain arc18, stronger effect = lower value 0.999 | locus YLR371W, strain rom2, stronger effect = lower value 0.996 | locus YLR384C, strain iki3, stronger effect = lower value 0.994 | locus YLR418C, strain cdc73, stronger effect = lower value 0.976 | locus YML016C, strain PPZ1, stronger effect = lower value 1.01 | locus YML032C, strain rad52, stronger effect = lower value 0.988 | locus YML120C, strain ndi1, stronger effect = lower value 1.02 | locus YML124C, strain tub3, stronger effect = lower value 0.995 | locus YMR058W, strain fet3, stronger effect = lower value 0.968 | locus YMR078C, strain ctf18, stronger effect = lower value 0.994 | locus YMR125W, strain sto1, stronger effect = lower value 0.992 | locus YMR129W, stronger effect = lower value 0.983 | locus YMR205C, strain PFK2, stronger effect = lower value 1.01 | locus YMR223W, strain ubp8, stronger effect = lower value 0.997 | locus YMR231W, strain pep5, stronger effect = lower value 0.989 | locus YMR307W, strain GAS1, stronger effect = lower value 1.02 and 0.989 | locus YNL067W, strain RPL9B, stronger effect = lower value 1 | locus YNL071W, strain lat1, stronger effect = lower value 0.98 | locus YNL128W, strain TEP1, stronger effect = lower value 0.995 | locus YNL153C, strain GIM3, stronger effect = lower value 0.968 | locus YNL175C, strain NOP13, stronger effect = lower value 0.993 | locus YNL183C, strain NPR1, stronger effect = lower value 0.956 | locus YNL197C, strain WHI3, stronger effect = lower value 0.988 | locus YNL209W, strain ssb2, stronger effect = lower value 0.993 | locus YNL224C, strain SQS1, stronger effect = lower value 0.999 | locus YNL233W, strain BNI4, stronger effect = lower value 0.982 | locus YNL248C, strain rpa49, stronger effect = lower value 0.973 | locus YNL250W, strain rad50, stronger effect = lower value 1.01 | locus YNL271C, strain bni1, stronger effect = lower value 0.998 | locus YNL298W, strain CLA4, stronger effect = lower value 0.991 | locus YNL307C, strain MCK1, stronger effect = lower value 0.997 | locus YNL322C, strain KRE1 (second series), stronger effect = lower value 0.988 | locus YNL322C, strain KRE1, stronger effect = lower value 1.02 | locus YNR049C, strain mso1, stronger effect = lower value 0.984 | locus YNR052C, strain pop2, stronger effect = lower value 1 | locus YOL012C, strain htz1 2.13 | locus YOL147C, strain pex11, stronger effect = lower value 1 | locus YOR001W, strain rrp6, stronger effect = lower value 0.928 | locus YOR061W, strain CKA2, stronger effect = lower value 1.02 | locus YOR069W, strain VPS5, stronger effect = lower value 1.01 | locus YOR070C, strain gyp1, stronger effect = lower value 0.996 | locus YOR080W, strain dia2, stronger effect = lower value 0.986 | locus YOR083W, strain WHI5 (second series), stronger effect = lower value 0.981 | locus YOR106W, strain vam3, stronger effect = lower value 1.01 | locus YOR136W, strain idh2, stronger effect = lower value 1 | locus YOR144C, strain elg1, stronger effect = lower value 0.999 | locus YOR184W, strain ser1, stronger effect = lower value 0.997 | locus YOR231W, strain MKK1, stronger effect = lower value 1.02 | locus YOR265W, strain rbl2, stronger effect = lower value 0.997 | locus YOR270C, strain vph1, stronger effect = lower value 0.948 | locus YOR290C, strain snf2, stronger effect = lower value 0.931 | locus YOR316C, strain cot1, stronger effect = lower value 0.999 | locus YPL051W, strain arl3, stronger effect = lower value 1.05 | locus YPL055C, strain LGE1, stronger effect = lower value 0.996 and 1.03 | locus YPL078C, strain atp4, stronger effect = lower value 1 | locus YPL106C, strain sse1, stronger effect = lower value 1.01 | locus YPL240C, strain hsp82, stronger effect = lower value 0.99 | locus YPL241C, strain CIN2, stronger effect = lower value 1 | locus YPL256C, strain CLN2, stronger effect = lower value 1 | locus YPR119W, strain clb2, stronger effect = lower value 0.994 | locus YPR141C, strain kar3, stronger effect = lower value 0.995 | locus YPR163C, strain tif3, stronger effect = lower value 1 | locus YPR167C, strain met16, stronger effect = lower value 0.996 | strain wtn01, stronger effect = lower value 0.994
active: locus YDR195W, strain ref2 0.135 | locus YKR091W, strain srl3, stronger effect = lower value 0.551 | locus YOR083W, strain WHI5, stronger effect = lower value 0.233
